# System: Drosophila S2 cl14 SmoIP sensor cells
# Test: normalized SmoIP GFP fluorescence (untreated unstimulated = 0%, untreated Hh-stimulated = 100%); higher = more Smo activation sensor fluorescence
# Settings: compound concentration: 2 uM, 24 h
# [1] = stimulation: Hh conditioned medium (+Hh)
# [2] = stimulation: mock conditioned medium (-Hh)
# 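Further: flow cytometry read-out as median GFP intensity of gated cells, compounds added 30 min before Hh-conditioned or mock medium, mock-treated cells serving as unstimulated baseline.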
SMILES,normalized SmoIP GFP fluorescence [1] [%],normalized SmoIP GFP fluorescence [2] [%]
Cc1cncc(CN2CCC(=C3c4ccc(Cl)cc4CCc4cccnc43)CC2)c1 [rupatadine-fumarate],112,3.77
Oc1cc(O)c(Cl)cn1 [gimeracil],107,-6.97
Cc1c(Cl)cccc1Nc1ccccc1C(=O)O [tolfenamic-acid],88.3,-15.3
CCOC(=O)c1ncn2c1CN(C)C(=O)c1cc(F)ccc1-2 [Flumazenil],110,1.57
Cc1cnc(Nc2ccc(N3CCN(C)CC3)cc2)nc1Nc1cccc(S(=O)(=O)NC(C)(C)C)c1,159,-5.35
O=C1NCCc2[nH]c(-c3ccncc3)cc21,164,-0.477
Cc1ccc(S(=O)(=O)C=CC#N)cc1,121,2.86
CN1CCC(=C2c3ccccc3CC(=O)c3sccc32)CC1 [ketotifen-fumarate-zaditor],118,-13.9
